The panel holds about 83,000 compounds, 20% with a hit somewhere; the sample as a whole holds those more often.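 Assay: single dose, 48 h. Readout: percent growth (0 = no net growth; negative = cell death). Active: <10.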 A number with no mark means an inactive call. Active and inactive are the calls of the source.
Experiments:
Assay in all cases: NCI-60 one-dose screen, 48 h (100 = growth as untreated, 0 = no growth, -100 = all killed)
Details in all cases: 10 µM unless noted
[1] = test system: DU-145 prostate
[2] = test system: K-562 leukemia
[3] = test system: MALME-3M melanoma
[4] = test system: MDA-MB-231 breast
[5] = test system: RXF 393 renal
[6] = test system: SF-268 CNS
[7] = test system: SF-295 CNS
[8] = test system: SF-539 CNS
[9] = test system: UACC-257 melanoma
[10] = test system: M14 melanoma
[11] = test system: HCT-15 colon
[12] = test system: HT29 colon
[13] = test system: SNB-75 CNS
[14] = test system: SNB-19 CNS
[15] = test system: U251 CNS
[16] = test system: PC-3 prostate
[17] = test system: SK-MEL-5 melanoma
[18] = test system: UACC-62 melanoma
[19] = test system: LOX IMVI melanoma
[20] = test system: SK-MEL-28 melanoma

| Structure (SMILES) | growth [1] | growth [2] | growth [3] | growth [4] | growth [5] | growth [6] | growth [7] | growth [8] | growth [9] | growth [10] | growth [11] | growth [12] | growth [13] | growth [14] | growth [15] | growth [16] | growth [17] | growth [18] | growth [19] | growth [20] |
| --- | --- | --- | --- | --- | --- | --- | --- | --- | --- | --- | --- | --- | --- | --- | --- | --- | --- | --- | --- | --- |
| O=C1C=C[C@]2(C[C@@H](c3cccc(C(F)(F)F)c3)O[C@@H](c3cccc(C(F)(F)F)c3)O2)O1 | 28.7% | -4.01% (active) | 36.4% | -57.2% (active) | -0.258% (active) | -27.1% (active) | 46.1% | -69.6% (active) | 59.6% | 44.8% | -33.8% (active) | -24.2% (active) | 57.9% | 33.2% | 28.6% | 7.18% (active) | -58.2% (active) | -38.6% (active) | -84.6% (active) | 48.6% |
| Cc1ccc(C(=NN=C(N)N)c2ccc(C)cc2)cc1 | -16.6% (active) | 5.03% (active) | 40.4% | -11.3% (active) | -16.1% (active) | 16.7% | 0.547% (active) | -2.53% (active) | 25.9% | -74.7% (active) | 11.6% | 0.831% (active) | -1.11% (active) | 30.4% | 6.36% (active) | 16.3% | -68.6% (active) | 31.6% | -28.3% (active) | 21.4% |
| COC(=O)[C@]12CC[C@@H](C)[C@H](C)[C@@H]1C1=CC[C@@H]3[C@@]4(C)C(C=O)=C[C@@](C)(COS(C)(=O)=O)C4[C@H](O)C[C@@]3(C)[C@]1(C)CC2 (some centres not stated) | -93.6% (active) | 1.48% (active) | -78.6% (active) | -74.9% (active) | -96.4% (active) | -74.4% (active) | -87.3% (active) | -89.6% (active) | -82.2% (active) | -59.9% (active) | -70.3% (active) | -85.2% (active) | -92.1% (active) | -67.7% (active) | -96.2% (active) | -36% (active) | -91.6% (active) | -38.4% (active) | -97.3% (active) | -57.7% (active) |
| CCCCC1CCCCN1C(=O)OCC (configuration not stated) | 108% | 107% | 108% | 107% | 152% | 106% | 127% | 99.7% | 108% | 101% | 103% | 94.1% | 97.8% | 106% | 96.1% | 93.5% | 111% | 107% | 101% | 104% |
| COc1ccc(-c2c(N)n[nH]c2-c2ccc(Cl)cc2O)cc1OC | 101% | 75.5% | 105% | 106% | 98.2% | 102% | 99.2% | 100% | 93% | 93.2% | 88.5% | 111% | 91.3% | 97.7% | 95.6% | 86.3% | 93.7% | 76.3% | 89.5% | 106% |
| CCc1ccccc1-n1c(N)c(C#N)c(-c2ccc(N(C)C)cc2)c(C#N)c1=O | 103% | 89.3% | 91% | 91.3% | 89.6% | 95.6% | 98.3% | 90.2% | 101% | 101% | 97.7% | 101% | 88.3% | 101% | 91.1% | 82.6% | 86.5% | 88% | 92.7% | 100% |
| Fc1cnc(NC2CC2)nc1-c1cnc2ccc(N3CCOCC3)cn12 | 7.39% (active) | 10.9% | -33.7% (active) | 2.98% (active) | -47.1% (active) | 0.958% (active) | 3.46% (active) | -35% (active) | -7.35% (active) | -26% (active) | 1.15% (active) | 0.985% (active) | -42.9% (active) | 11.5% | 8.28% (active) | 5.58% (active) | -53.1% (active) | -80.6% (active) | 4.17% (active) | -4.09% (active) |
| COc1ccc(C(=NN=C(N)N)c2ccc(OC)cc2)cc1 | 52.8% | 19.9% | 69.4% | 48.4% | -2.81% (active) | 47.1% | 48.5% | 57.7% | 43.6% | 18.3% | 69.1% | 15.4% | -5.63% (active) | 43.6% | 39.4% | 30.6% | 13.9% | 52.6% | 15.8% | 59% |
| Nc1cc2c3c(cccc3c1)C(=O)N(CCN1CCCC1)C2=O | 28.4% | 14.7% | 41.5% | 55.2% | 48.2% | 33.7% | 44.5% | 29% | 51.3% | 49.4% | 30.3% | 26.2% | 48% | 41.9% | 28.9% | 40.8% | 9.37% (active) | 26.6% | 11.9% | 62.3% |
| COc1cc(-c2n/c(=C\c3c(O)[nH]c4ccc(Cl)cc34)cc3c2=Nc2ccccc2-3)cc(OC)c1OC | -15.4% (active) | 3.48% (active) | -40.3% (active) | -14.9% (active) | -70.3% (active) | -11.8% (active) | 7.89% (active) | 31.2% | 27.2% | 0.836% (active) | 28.4% | -11.2% (active) | -4.26% (active) | 14.9% | -84.3% (active) | -13.1% (active) | 44.7% | 2.11% (active) | -63.6% (active) | 16.5% |
| CCN(CC)CCn1nc2c3c(cccc3c1=O)-c1ccccc1-2 | 20.9% | 13.8% | -9.04% (active) | 37.7% | 24.2% | 45.9% | 7.02% (active) | 30.7% | 2.85% (active) | 28.4% | 17.1% | 15.6% | 50.9% | 26% | 6.95% (active) | 26.6% | -20% (active) | 5.94% (active) | -3.44% (active) | 37.1% |
| COc1ccc(C(=O)COc2ccc(/C=C3\Oc4ccccc4C3=O)cc2)cc1 | 120% | 101% | 112% | 83.6% | 95.4% | 108% | 172% | 94.7% | 97.8% | 84.7% | 96.8% | 102% | 89.7% | 90.9% | 97.4% | 97.3% | 85.8% | 72.5% | 92.6% | 123% |
| CCCCCc1nc2c(c3c1CCCC3)CCCC2 | 114% | 37.3% | 102% | 104% | 80% | 105% | 81.6% | 93.2% | 82.5% | 103% | 74.8% | 55.4% | 82.1% | 72.8% | 83.7% | 64.9% | 83.8% |  | 88.3% | 100% |
| COc1ccc(/C=N\NC(=O)c2cc(-c3ccc(Br)cc3)n(-c3ccc(S(N)(=O)=O)cc3)n2)cc1 | 58.6% | 11.4% | 47% | 70.4% | 18.5% | 53.1% | 11% | 18.3% | 66.2% | 30.9% | 33.3% | 36.7% | -27.8% (active) | 57.3% | 51.3% | 51.2% | 42% |  | 45.4% | 47.4% |
| COc1ccc(-c2nc(SCC(=O)Nc3nc(-c4ccccc4)cs3)[nH]c(=O)c2C#N)cc1 | 118% | 93.5% | 90.1% | 95.1% | 96.6% | 95.9% | 96.3% | 103% | 109% | 89.6% | 109% | 115% | 70.4% | 109% | 103% | 86% | 102% |  | 92.9% | 104% |

Source: PubChem BioAssay (NCI)
